Test results taken from publication PMC7862700, “An all-to-all approach to the identification of sequence-specific readers for epigenetic DNA modifications on cytosine”.

Tests used:
Assay in all cases: DAPPL (digital affinity profiling via proximity ligation, sequencing); 10 mM Tris-HCl pH 7.5, 50 mM NaCl, 1 mM DTT, 4% glycerol, room temperature, 30 min; GST-TFs on glutathione beads, 16-mer random dsDNA library, 0.1% formaldehyde crosslink after washing; high values mean tight binding
[1] = molecular target: T1, FLI1 (Homo sapiens, UniProt Q01543 1-452); conditions: protein: recombinant; tags: N-terminal GST; dsDNA, one strand shown
T1 sequence: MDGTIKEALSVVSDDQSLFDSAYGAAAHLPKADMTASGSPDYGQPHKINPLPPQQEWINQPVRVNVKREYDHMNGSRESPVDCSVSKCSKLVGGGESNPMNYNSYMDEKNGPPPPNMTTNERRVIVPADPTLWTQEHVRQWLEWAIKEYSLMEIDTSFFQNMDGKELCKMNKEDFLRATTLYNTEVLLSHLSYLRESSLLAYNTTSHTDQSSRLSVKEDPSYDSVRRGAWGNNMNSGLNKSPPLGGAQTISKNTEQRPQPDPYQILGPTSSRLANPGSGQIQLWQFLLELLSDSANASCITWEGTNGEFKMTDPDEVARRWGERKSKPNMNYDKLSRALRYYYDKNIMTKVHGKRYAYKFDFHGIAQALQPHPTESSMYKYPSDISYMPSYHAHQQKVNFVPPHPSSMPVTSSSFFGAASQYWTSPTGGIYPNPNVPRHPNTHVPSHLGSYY
Summary of the method: (§1)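 Human transcription factors carrying a GST fusion were produced in yeast, bound to glutathione beads, tagged with DNA barcodes and pooled together with a tag-only sample. Each pool was held with 200 nmole of a random double-stranded 16-mer DNA library in Tris/NaCl/DTT/glycerol buffer for 30 min at room temperature, then washed, crosslinked in 0.1% formaldehyde, proximity-ligated with BsaI/T4 ligase (1 h, 37 °C), PCR-amplified and sequenced on an Illumina NextSeq500. Binding signal is the read frequency of each hexamer for a given factor divided by its frequency in the tag-only sample.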

[2] = molecular target: T2, ELK1 (Homo sapiens, UniProt P19419 1-428); conditions: protein: recombinant; tags: N-terminal GST; dsDNA, one strand shown
T2 sequence: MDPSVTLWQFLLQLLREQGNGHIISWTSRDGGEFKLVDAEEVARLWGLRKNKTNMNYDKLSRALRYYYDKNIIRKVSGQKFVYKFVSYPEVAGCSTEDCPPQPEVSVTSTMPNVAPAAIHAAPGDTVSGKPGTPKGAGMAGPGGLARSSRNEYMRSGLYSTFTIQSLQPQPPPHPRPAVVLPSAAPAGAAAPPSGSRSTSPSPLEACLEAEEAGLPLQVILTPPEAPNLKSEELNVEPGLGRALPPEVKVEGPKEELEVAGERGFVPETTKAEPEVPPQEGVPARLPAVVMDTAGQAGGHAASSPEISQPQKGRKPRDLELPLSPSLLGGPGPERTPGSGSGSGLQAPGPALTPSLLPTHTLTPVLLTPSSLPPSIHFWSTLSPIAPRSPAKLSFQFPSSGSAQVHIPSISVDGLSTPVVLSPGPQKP
Summary of the method: as §1

[3] = molecular target: T3, GABPA (Homo sapiens, UniProt Q06546 1-454); conditions: protein: recombinant; tags: N-terminal GST; dsDNA, one strand shown
T3 sequence: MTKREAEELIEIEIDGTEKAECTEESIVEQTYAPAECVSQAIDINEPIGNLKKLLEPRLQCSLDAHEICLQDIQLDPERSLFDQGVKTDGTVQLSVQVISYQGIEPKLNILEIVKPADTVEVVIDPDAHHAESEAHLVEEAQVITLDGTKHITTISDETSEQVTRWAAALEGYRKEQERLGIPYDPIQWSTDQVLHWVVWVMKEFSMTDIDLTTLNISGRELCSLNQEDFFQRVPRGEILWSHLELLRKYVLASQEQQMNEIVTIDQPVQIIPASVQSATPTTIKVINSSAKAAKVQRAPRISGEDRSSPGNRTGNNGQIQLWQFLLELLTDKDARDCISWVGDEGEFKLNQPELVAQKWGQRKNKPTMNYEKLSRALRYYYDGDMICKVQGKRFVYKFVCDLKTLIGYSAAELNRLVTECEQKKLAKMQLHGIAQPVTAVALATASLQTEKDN
Summary of the method: as §1

[4] = molecular target: T4, ERG (Homo sapiens, UniProt P11308 1-479); conditions: protein: recombinant; tags: N-terminal GST; dsDNA, one strand shown
T4 sequence: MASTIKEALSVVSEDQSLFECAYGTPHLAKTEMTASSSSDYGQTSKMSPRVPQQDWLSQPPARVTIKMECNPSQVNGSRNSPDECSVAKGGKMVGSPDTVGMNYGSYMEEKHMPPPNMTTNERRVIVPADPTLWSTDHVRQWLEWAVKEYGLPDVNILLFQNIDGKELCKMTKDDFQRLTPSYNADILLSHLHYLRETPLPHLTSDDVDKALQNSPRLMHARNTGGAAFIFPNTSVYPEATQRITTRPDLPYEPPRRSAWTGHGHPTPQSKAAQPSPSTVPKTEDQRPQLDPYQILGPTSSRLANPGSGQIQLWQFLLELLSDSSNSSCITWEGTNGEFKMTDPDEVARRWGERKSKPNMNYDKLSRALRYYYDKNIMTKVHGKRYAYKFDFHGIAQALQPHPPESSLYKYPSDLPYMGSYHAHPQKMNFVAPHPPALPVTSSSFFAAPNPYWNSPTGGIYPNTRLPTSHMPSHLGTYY
Summary of the method: as §1

[5] = molecular target: ELF1 (Homo sapiens, UniProt P32519 1-619); conditions: protein: recombinant; tags: N-terminal GST; dsDNA, one strand shown
Summary of the method: as §1

[6] = molecular target: T5, EHF (Homo sapiens, UniProt Q9NZC4 1-300); conditions: protein: recombinant; tags: N-terminal GST; dsDNA, one strand shown
T5 sequence: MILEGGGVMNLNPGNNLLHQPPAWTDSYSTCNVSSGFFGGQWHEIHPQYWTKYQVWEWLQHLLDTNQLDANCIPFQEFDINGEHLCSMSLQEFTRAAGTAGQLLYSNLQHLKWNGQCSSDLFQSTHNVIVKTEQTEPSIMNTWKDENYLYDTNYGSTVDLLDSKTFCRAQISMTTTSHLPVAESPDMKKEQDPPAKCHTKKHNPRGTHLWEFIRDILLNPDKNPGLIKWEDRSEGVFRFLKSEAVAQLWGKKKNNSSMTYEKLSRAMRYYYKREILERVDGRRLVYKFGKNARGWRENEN
Summary of the method: as §1

[7] = molecular target: SPI1 (Homo sapiens, UniProt P17947 1-270); conditions: protein: recombinant; tags: N-terminal GST; dsDNA, one strand shown
Summary of the method: as §1

[8] = molecular target: T6, ELK3 (Homo sapiens, UniProt P41970 1-407); conditions: protein: recombinant; tags: N-terminal GST; dsDNA, one strand shown
T6 sequence: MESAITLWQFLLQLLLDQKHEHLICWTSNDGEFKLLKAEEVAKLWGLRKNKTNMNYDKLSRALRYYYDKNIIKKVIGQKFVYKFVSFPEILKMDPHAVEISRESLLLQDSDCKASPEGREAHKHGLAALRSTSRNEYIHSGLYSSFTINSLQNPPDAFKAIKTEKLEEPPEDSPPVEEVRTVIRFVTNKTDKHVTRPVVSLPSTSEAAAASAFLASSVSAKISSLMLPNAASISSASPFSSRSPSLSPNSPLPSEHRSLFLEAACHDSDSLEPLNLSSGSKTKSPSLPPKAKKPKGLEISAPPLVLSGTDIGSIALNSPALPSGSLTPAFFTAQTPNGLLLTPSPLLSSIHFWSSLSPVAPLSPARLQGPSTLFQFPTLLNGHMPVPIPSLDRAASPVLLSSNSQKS
Summary of the method: as §1

[9] = molecular target: T7, FEV (Homo sapiens, UniProt Q99581 1-238); conditions: protein: recombinant; tags: N-terminal GST; dsDNA, one strand shown
T7 sequence: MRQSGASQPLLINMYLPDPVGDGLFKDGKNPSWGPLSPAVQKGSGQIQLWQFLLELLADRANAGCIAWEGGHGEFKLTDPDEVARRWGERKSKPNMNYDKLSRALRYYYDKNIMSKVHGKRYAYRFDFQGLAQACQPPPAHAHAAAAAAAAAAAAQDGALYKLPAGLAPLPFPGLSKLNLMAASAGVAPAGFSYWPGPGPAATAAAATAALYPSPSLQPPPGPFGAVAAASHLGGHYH
Summary of the method: as §1

[10] = molecular target: ETV5 (Homo sapiens, UniProt P41161 1-510); conditions: protein: recombinant; tags: N-terminal GST; dsDNA, one strand shown
Summary of the method: as §1

[11] = molecular target: HSF1 (Homo sapiens, UniProt Q00613 1-529); conditions: protein: recombinant; tags: N-terminal GST; chain copies: 3; dsDNA, one strand shown
Summary of the method: as §1

[12] = molecular target: T8, SPIC (Homo sapiens, UniProt Q8N5J4 1-248); conditions: protein: recombinant; tags: N-terminal GST; dsDNA, one strand shown
T8 sequence: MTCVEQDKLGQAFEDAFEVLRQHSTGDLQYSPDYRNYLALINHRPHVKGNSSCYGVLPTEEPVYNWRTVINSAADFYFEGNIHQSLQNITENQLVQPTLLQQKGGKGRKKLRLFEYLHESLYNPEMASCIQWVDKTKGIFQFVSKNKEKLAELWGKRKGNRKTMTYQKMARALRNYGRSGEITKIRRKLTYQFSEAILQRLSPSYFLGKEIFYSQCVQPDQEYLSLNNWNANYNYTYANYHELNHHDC
Summary of the method: as §1

[13] = molecular target: ELF4 (Homo sapiens, UniProt Q99607 1-663); conditions: protein: recombinant; tags: N-terminal GST; dsDNA, one strand shown
Summary of the method: as §1

[14] = molecular target: T9, ELK4 (Homo sapiens, UniProt P28324-2 1-405); conditions: protein: recombinant; tags: N-terminal GST; dsDNA, one strand shown
T9 sequence: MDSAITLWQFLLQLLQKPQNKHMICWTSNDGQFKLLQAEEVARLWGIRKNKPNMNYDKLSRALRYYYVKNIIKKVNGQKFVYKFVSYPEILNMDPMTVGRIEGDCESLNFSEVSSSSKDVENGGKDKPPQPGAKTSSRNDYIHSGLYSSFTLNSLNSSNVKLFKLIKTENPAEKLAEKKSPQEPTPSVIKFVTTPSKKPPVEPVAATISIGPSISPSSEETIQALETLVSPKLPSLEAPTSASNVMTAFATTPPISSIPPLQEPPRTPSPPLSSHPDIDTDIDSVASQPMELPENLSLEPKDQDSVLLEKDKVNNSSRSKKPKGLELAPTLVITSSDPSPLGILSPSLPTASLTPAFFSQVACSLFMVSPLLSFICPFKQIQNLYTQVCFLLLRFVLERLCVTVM
Summary of the method: as §1

[15] = molecular target: T10, ETV2 (Homo sapiens, UniProt O00321 1-342); conditions: protein: recombinant; tags: N-terminal GST; dsDNA, one strand shown
T10 sequence: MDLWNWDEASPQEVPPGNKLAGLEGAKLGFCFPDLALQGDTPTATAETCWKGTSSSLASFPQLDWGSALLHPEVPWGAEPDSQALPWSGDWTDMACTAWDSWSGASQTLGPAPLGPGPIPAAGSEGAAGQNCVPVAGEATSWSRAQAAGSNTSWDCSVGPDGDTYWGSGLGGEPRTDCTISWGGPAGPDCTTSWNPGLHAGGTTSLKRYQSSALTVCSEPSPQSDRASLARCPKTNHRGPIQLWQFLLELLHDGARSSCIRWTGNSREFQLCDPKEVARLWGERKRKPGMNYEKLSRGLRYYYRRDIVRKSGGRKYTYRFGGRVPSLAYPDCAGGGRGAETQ
Summary of the method: as §1

[16] = molecular target: T11, ELF3 (Homo sapiens, UniProt P78545 1-371); conditions: protein: recombinant; tags: N-terminal GST; dsDNA, one strand shown
T11 sequence: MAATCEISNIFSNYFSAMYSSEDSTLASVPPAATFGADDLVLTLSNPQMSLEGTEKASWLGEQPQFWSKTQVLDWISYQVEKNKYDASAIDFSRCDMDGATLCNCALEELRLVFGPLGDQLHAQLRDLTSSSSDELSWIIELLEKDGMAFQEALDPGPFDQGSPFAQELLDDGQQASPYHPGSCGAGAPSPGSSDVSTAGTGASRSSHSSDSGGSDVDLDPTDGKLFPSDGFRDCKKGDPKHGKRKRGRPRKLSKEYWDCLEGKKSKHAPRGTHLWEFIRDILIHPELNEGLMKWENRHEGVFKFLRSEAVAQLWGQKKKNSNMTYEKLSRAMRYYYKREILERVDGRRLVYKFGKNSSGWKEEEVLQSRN
Summary of the method: as §1

[17] = molecular target: ETV1 (Homo sapiens, UniProt P50549 1-477); conditions: protein: recombinant; tags: N-terminal GST; dsDNA, one strand shown
Summary of the method: as §1

Chain of ELF1 (P32519 whole entry): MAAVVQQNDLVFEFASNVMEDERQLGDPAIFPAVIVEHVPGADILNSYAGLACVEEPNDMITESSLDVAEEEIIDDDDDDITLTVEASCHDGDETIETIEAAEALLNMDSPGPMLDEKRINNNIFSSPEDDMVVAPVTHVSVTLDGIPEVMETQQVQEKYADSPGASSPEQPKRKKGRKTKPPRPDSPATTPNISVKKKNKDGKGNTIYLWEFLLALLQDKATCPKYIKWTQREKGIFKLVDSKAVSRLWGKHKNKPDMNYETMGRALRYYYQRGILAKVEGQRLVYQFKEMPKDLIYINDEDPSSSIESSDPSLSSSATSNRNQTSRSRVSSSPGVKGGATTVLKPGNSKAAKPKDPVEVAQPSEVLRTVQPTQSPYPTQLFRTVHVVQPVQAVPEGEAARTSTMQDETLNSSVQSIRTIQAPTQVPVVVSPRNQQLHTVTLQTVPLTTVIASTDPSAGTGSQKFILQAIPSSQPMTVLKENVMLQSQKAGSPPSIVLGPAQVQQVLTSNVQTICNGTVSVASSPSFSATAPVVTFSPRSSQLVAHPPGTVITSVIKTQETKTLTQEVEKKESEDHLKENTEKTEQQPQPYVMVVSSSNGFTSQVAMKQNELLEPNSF
Chain of HSF1 (Q00613 whole entry): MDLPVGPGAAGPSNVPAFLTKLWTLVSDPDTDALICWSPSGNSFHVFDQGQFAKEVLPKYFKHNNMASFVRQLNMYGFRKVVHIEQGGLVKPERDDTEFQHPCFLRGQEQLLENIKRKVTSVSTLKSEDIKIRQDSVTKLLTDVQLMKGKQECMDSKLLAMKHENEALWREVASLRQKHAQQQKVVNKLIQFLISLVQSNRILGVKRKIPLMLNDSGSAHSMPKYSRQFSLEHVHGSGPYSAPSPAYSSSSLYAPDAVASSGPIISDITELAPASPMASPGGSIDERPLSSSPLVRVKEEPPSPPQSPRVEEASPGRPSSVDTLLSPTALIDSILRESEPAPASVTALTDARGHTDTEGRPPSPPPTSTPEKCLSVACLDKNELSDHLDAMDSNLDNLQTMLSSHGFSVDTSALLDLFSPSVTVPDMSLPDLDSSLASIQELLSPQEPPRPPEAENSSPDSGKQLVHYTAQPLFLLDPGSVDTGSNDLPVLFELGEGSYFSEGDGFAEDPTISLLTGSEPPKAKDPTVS
Chain of ETV5 (P41161 whole entry): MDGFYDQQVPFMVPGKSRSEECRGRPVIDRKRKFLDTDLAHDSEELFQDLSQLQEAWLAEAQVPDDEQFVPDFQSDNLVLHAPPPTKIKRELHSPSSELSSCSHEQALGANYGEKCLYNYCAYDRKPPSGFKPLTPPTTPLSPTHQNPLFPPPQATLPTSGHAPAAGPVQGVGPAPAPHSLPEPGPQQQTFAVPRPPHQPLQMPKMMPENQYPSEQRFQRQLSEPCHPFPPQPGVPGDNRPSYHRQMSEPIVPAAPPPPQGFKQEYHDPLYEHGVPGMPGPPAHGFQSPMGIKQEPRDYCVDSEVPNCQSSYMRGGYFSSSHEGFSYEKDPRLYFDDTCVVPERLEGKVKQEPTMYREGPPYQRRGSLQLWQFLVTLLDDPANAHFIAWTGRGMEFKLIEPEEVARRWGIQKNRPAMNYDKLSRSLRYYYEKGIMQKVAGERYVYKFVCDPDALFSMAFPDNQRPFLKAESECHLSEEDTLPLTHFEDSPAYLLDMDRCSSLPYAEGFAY
Chain of ELF4 (Q99607 whole entry): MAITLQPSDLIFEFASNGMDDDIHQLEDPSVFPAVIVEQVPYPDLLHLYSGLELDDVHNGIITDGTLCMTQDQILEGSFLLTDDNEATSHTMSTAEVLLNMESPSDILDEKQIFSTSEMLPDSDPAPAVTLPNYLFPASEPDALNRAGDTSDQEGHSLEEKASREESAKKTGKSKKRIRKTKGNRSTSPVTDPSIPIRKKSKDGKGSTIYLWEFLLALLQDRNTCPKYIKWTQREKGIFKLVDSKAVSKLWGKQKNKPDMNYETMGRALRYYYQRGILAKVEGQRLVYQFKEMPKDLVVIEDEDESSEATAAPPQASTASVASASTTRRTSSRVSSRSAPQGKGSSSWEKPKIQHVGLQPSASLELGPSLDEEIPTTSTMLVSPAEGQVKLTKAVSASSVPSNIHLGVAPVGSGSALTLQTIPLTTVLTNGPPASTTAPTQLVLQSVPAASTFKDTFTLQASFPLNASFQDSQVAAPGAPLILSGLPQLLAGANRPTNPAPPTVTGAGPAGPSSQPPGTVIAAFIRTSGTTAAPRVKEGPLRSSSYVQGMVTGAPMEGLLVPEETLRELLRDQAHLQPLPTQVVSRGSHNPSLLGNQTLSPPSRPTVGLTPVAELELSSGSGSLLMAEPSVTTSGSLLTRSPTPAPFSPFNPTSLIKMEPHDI
Chain of ETV1 (P50549 whole entry): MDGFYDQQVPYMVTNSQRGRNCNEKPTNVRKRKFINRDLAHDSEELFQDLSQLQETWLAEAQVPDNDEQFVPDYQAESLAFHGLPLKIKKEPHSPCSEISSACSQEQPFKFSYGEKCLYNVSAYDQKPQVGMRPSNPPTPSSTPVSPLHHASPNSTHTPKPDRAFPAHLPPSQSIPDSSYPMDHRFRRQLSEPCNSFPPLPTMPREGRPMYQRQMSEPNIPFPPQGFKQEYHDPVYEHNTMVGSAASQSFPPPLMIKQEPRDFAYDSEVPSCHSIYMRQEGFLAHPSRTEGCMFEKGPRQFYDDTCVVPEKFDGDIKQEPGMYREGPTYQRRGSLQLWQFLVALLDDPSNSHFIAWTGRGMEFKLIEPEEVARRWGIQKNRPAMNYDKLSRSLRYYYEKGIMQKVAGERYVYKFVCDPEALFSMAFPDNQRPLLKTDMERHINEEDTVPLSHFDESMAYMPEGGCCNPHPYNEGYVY

## ACGACG
[1]
  binding signal: 1.15 fold enrichment (6-mer frequency, TF over GST control)
[2]
  binding signal: 1.15 fold enrichment (6-mer frequency, TF over GST control)
[3]
  binding signal: 1.22 fold enrichment (6-mer frequency, TF over GST control)
[4]
  binding signal: 1.1 fold enrichment (6-mer frequency, TF over GST control)
[5]
  binding signal: 1.09 fold enrichment (6-mer frequency, TF over GST control)
[6]
  binding signal: 1.1 fold enrichment (6-mer frequency, TF over GST control)
[7]
  binding signal: 1.11 fold enrichment (6-mer frequency, TF over GST control)
[8]
  binding signal: 1.15 fold enrichment (6-mer frequency, TF over GST control)
[9]
  binding signal: 1.17 fold enrichment (6-mer frequency, TF over GST control)
[10]
  binding signal: 1.18 fold enrichment (6-mer frequency, TF over GST control)
[11]
  binding signal: 1.02 fold enrichment (6-mer frequency, TF over GST control)
[12]
  binding signal: 1.05 fold enrichment (6-mer frequency, TF over GST control)
[13]
  binding signal: 1.2 fold enrichment (6-mer frequency, TF over GST control)
[14]
  binding signal: 1.17 fold enrichment (6-mer frequency, TF over GST control)
[15]
  binding signal: 1.16 fold enrichment (6-mer frequency, TF over GST control)
[16]
  binding signal: 1.17 fold enrichment (6-mer frequency, TF over GST control)
[17]
  binding signal: 1.01 fold enrichment (6-mer frequency, TF over GST control)
